Z-score data for 108 sequences are collected here from PubChem BioAssay AID1508600 (Functional Genomics Laboratory (NCATS/FGL), 2020).

Screen size: about 53,000 sequences; about 3,700 (7%) were called active.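 Rule for the calls: active = gene knockdowns whose robust z-score for IL-1 alpha signal is at least 2 or at most -2, so actives lie on both sides; inactive = the rest.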 Many of the other results were omitted from the sample, so actives are more common in it than they were.

The test in a line: Components of the Cytosolic LPS Sensing Pathway: Gene Identification via Genome-wide siRNA Screen.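 Note: robust z of the log signal after scaling to non-targeting control siRNA wells of the plate.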 To be noted: RAW264.7 macrophages, IL-1a HTRF, actives lie on both sides, screened at 100 nM (by protocol), cells primed 5 h with Pam3CSK4 first. An outline of the steps: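 Three distinct siRNAs per gene were tested singly at 100 nM in RAW264.7 macrophages. Following Pam3CSK4 priming and 24 hour LipidA transfection, IL-1a secretion was read by HTRF.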
For orientation: Time-resolved FRET reads energy transfer from a long-lived donor to a nearby acceptor.
For the sequence GGAAGUCAUUAUGUGAUCCTT against Nfyb, the z-score is -0.404 (inactive).

On to GGAUUGAGAAAAUCUACAUTT against Tnfrsf8, for which the z-score is 0.505 (inactive).

Turning to GGGUAAUACUCUUUGGUGCTT against Olfr594, the z-score is 0.34 (inactive).

Consider CGGCGACAUUGUUUUGCUATT against Acvr2a, for which the z-score is 1.19 (inactive).

Take GGGUCAUUGGUAGCAACGATT against Oas1g: the z-score is -2.9 (active).

GGGACUUAUGUCCAGGAAGTT against Agap3: the z-score is -1.09 (inactive).

GGUUCCUGGAUGGUUCCUATT against Vtcn1: the z-score is 1.45 (inactive).

With GGAAGAUGACAACUUAUCUTT against Abcc8, the z-score was -0.854 (inactive).

In the case of GCCUUUCUCGUUCCUAUAGTT against Plgrkt, the z-score was -2.42 (active).

Regarding UUAGCCACUCAUUGUUCCATT against Olfr1303, the z-score is -0.133 (inactive).

As to CCUAAUCCUGAUAAUUCCATT against Niban2, the z-score was -1.54 (inactive).

With GGAUCUUCUGGAUAGAAUGTT against Prc1, the z-score is 1.16 (inactive).

For the sequence GCCACAACAAACCUACGACTT against Xpc, the z-score was -1.32 (inactive).

For the sequence GGAUUUUUGCACUCAGUAATT against Olfr1256, the z-score is 1.26 (inactive).

For the sequence GGUCACCAUCAUCAUCAAUTT against Carmil1, the z-score is 0.484 (inactive).

As to GGCAGAAUACUAUAUAUAGTT against Tmx2, the z-score is 0.879 (inactive).

As for GGGCUAUUGCAUCUUUUAATT against Olfr711, the z-score is -0.0884 (inactive).

On to GGAAAUGAAGCUCAUGGAATT against Dcdc5, for which the z-score was -1.44 (inactive).

In the case of GGUCAAUUAUGAAGAGUUUTT against Calm3, the z-score was 3.04 (active).

Take GCCUGGUACAGAACCAGUATT against Ntsr2: the z-score is 0.547 (inactive).

In the case of GGGACAAUUGGAAAGGCGATT against Wdr55, the z-score was 0.507 (inactive).

In the case of GGCCUUAAAAUACCUUUGATT against Srpx, the z-score is 1.12 (inactive).

On to GCCAAGAGUUUGAUAUAUATT against Plekhg3, for which the z-score was 1.79 (inactive).

CCCAUUUGAAAUUAGGGUATT against Mief1: the z-score is 0.607 (inactive).

For GGAACUCCUCAAACGAAGGTT against Bmp3, the z-score is 0.553 (inactive).

On to CGAUUCAAGGUAACAUAGATT against Esrrg, for which the z-score was 1.66 (inactive).

For the sequence CCUUGAACGAGAGUGCAUUTT against Pros1, the z-score is -0.798 (inactive).

With CCUAACACUAGUCUCAGAATT against Olfr873, the z-score was 0.192 (inactive).

In the case of GGAGAGAGACACAAGCUUGTT against Map7d1, the z-score was 1.07 (inactive).

With GGAGCAUUAUAUCAAUCCUTT against Zfp111, the z-score was 2.16 (active).

Regarding GGUUUAGCUGCUGACUUAATT against Strn3, the z-score is 1.03 (inactive).

With GGCCAGGAAAAAAUCUGCATT against Neu1, the z-score is -0.293 (inactive).

GCUACAGGAUUUAUACAUGTT against Dhx29: the z-score was 0.865 (inactive).

Take GGAAAGUGCCAUGAAGACCTT against Dbi: the z-score is -1.42 (inactive).

As to GCAUAUACUUGAUUACCGUTT against Olfr830, the z-score is -0.391 (inactive).

For the sequence GCCUAAAAAAUCUCUGUGATT against Zswim3, the z-score was -2.77 (active).

In the case of GGCUUGAUCUUCGUAGUGGTT against Arf1, the z-score is 0.132 (inactive).

Turning to GGUGAACAGAAGGACAGAUTT against Gm4736, the z-score is 0.479 (inactive).

In the case of CCAAAUGAAAUUAGUCCUCTT against Eif5, the z-score was -0.347 (inactive).

As for GGAUUUUGUUCUUCAUCCATT against Nedd4, the z-score was -0.142 (inactive).

Regarding CCGAGUAAUUGGAAGUGGUTT against Ldha, the z-score is 2.08 (active).

As for GGAAGAGAUUUCUAAACUUTT against Mcoln2, the z-score was -1.93 (inactive).

Consider CGGUUUACAUUCCUGACUUTT against Plekho2, for which the z-score was 1.42 (inactive).

GGAGCCUCCAAGUUGUAAGTT against Ifi27l2b: the z-score was 0.748 (inactive).

UCCAUUUCGACCCUUGUACTT against Romo1: the z-score is -2.88 (active).

As to GGAGAAGUUUAAGGAGAUUTT against Dnajb5, the z-score is 1.54 (inactive).

In the case of CCUAUACACCCAUUUUUAATT against Arl2bp, the z-score is 0.163 (inactive).

In the case of GCUAGAAAAAAAUCAGUUGTT against Eif2a, the z-score was 0.6 (inactive).

In the case of GGAGUCUCCAAUGAAAUGUTT against Kcnma1, the z-score is -0.464 (inactive).

In the case of GGUCUUUGUGUCCACCUACTT against Gpr162, the z-score is 0.669 (inactive).

For the sequence GGAAAUCGAGAGAAAUUCATT against Tead2, the z-score was 2.07 (active).

In the case of GCAGAGGGACAGUCUACAUTT against Rorc, the z-score is -0.534 (inactive).

For GCAGAGACGUGAUUGAUCGTT against H2bc18, the z-score was -1.17 (inactive).

As for GGAUUCCCUGUAUGCCCAATT against Rpl36al, the z-score is -0.23 (inactive).

GCUAUUAAUAUCCUGGUCCTT against Slc7a2: the z-score was -0.543 (inactive).

As for GGUCAUGUUUCUCUCCCAATT against Veph1, the z-score is -2.11 (active).

In the case of GGAGAGUAUCUGAAGUUUCTT against Jak2, the z-score is 1.8 (inactive).

On to GGGCGACUUAUUUUUUGUUTT against Zfp111, for which the z-score was 0.333 (inactive).

On to GGCCAUUCAGAAGAUGCAGTT against Snapc2, for which the z-score is -0.852 (inactive).

For the sequence CGUCAAUUCACACCAUUCATT against Gsk3a, the z-score was -1.25 (inactive).

GGAGUCCGCUCAGAAUUUGTT against Lhpp: the z-score was -0.194 (inactive).

Regarding GGAACUGAAAAACUCAACUTT against Evi2a, the z-score is -3.13 (active).

For GGGAGAGAUCCUCAACAGGTT against Cdk5rap1, the z-score is -0.581 (inactive).

For GGCUAUACCCUGAAAUAUUTT against Slitrk4, the z-score is -0.00892 (inactive).

For GCCACGUAGACUGAUAUAGTT against Irf5, the z-score is -1.16 (inactive).

In the case of GGCUGUUGAACAGGUUAUCTT against Mis12, the z-score is 0.645 (inactive).

In the case of GGUCAUCCUCAAGAUGAAGTT against Zfp819, the z-score was -2.82 (active).

GUUGGUAGAUUCAGUUUUCTT against Vmn1r89: the z-score was 1.88 (inactive).

For the sequence GGAGAACUUCCUAUACUAUTT against Apobec2, the z-score is 0.448 (inactive).

GGUUGUUAAGCUGAAGCAATT against Prkacb: the z-score is -0.219 (inactive).

For GGAUGAACCACCAUAUGUGTT against Olfr1188, the z-score was 4.69 (active).

On to GGACAUGAACCUCUUCAAATT against Fads2, for which the z-score was 0.632 (inactive).

With GCAAGACGCACUGUUACUGTT against Fam214a, the z-score was 0.196 (inactive).

On to GUGGGAAAUCAGUAUUUCCTT against AI467606, for which the z-score was 1.23 (inactive).

Take GGAGAAGAGGACAGAAGCCTT against Akt1s1: the z-score is 0.757 (inactive).

Regarding GCUGCACGUGAUCAUGGAUTT against Accs, the z-score is 0.852 (inactive).

Regarding GCCAAACUGCGUCUGAAUGTT against Rras, the z-score was 0.62 (inactive).

With GGGCCAAGAUACCAAGAGUTT against Spout1, the z-score is -2.71 (active).

With CCAACAUCUCUGUAUACUGTT against Olfr8, the z-score was 0.178 (inactive).

With GGCGGCCUAUAUGAGGUUCTT against Cftr, the z-score is 0.548 (inactive).

Take GGACAGUUUACUCCAGAUATT against Foxc1: the z-score is 2.84 (active).

GGAAGCUACAUGCUGUUCCTT against Anln: the z-score is 0.737 (inactive).

Consider GGAAAAAAUCUGCAUCCGATT against Neu1, for which the z-score was -0.415 (inactive).

With CCUGAUUGUCACUCCUUUUTT against Pde4b, the z-score was 0.753 (inactive).

Turning to GCUAUUAAAAUAUGGGAAGTT against Olfr1314, the z-score is 1.28 (inactive).

As to GGUUCUGAACCAGCUGGAGTT against Chd3, the z-score is 2.72 (active).

Regarding “GGCCAUCACUAUUAGCCUCTT against Vmn1r70”, the z-score is -0.214 (inactive).

As for GCUGUCCAAGUACGAGACATT against Atoh7, the z-score was 0.0721 (inactive).

With CGCAGUGGACUCAUCUUGATT against Sestd1, the z-score was -0.65 (inactive).

Regarding GCCUGUUCCGCCAUUCAUGTT against Flii, the z-score was -0.2 (inactive).

In the case of GGCUAUGUCUGUUUCCUUUTT against Defa-rs10, the z-score is 0.963 (inactive).

On to GCCCAACUAAGCAAUAAUATT against Fam216b, for which the z-score is 0.395 (inactive).

Regarding CCAAAGAUGUUAUUGGACCTT against Olfr1152, the z-score was -1.1 (inactive).

With GGAACCAAUCUGUCUCUCCTT against Cbfb, the z-score was -2.07 (active).

Take GGAGAAGCUGUUUGUUCUGTT against Ftcd: the z-score was 0.507 (inactive).

CGGAUCUUGUCAAUAACCATT against Angptl1: the z-score was 0.295 (inactive).

For GGGAAAGUUUCUGCAUUCUTT against Lce1d, the z-score was 2.07 (active).

In the case of GCUGCUCGAUUGCUUUCCATT against 4930429B21Rik, the z-score is 0.411 (inactive).

As for GGGUCAAGUUUACAGAUGATT against Luc7l, the z-score is 0.0159 (inactive).

On to CGAAAUUGCUGACUCAGAATT against Arl6ip6, for which the z-score is 0.549 (inactive).

On to AGGAAAGAAAAUAUGCUGATT against Cox17, for which the z-score was 1.12 (inactive).

Regarding GCCUAUCUUGUCACCACUGTT against Tagln2, the z-score is -0.276 (inactive).

With GGAGGUGAAAGGCAAAACUTT against Poldip2, the z-score is -0.122 (inactive).

On to GUGAAGAAAGUCAUCAAGATT against Olfr1506, for which the z-score was -0.182 (inactive).

Turning to GCUGUGAUCUCAGUAUUCATT against Strbp, the z-score is 0.443 (inactive).

CCAGGAUCCUGUUUCUGACTT against AF067061: the z-score is 2.19 (active).

Take “GGAAAAAAAAAAGCAGUGATT against Phactr4”: the z-score was 0.662 (inactive).

For GGACAAGCUCCAAAACAACTT against Srsf4, the z-score was -0.292 (inactive).
